Screening results deposited in PubChem by National Center for Advancing Translational Sciences (NCATS).
A selection: hits, their analogues and other compounds. The true share with any hit is near 1.2%.
gsp ag: activates gsp, the McCune-Albright syndrome mutation; 0.13% of 340,000 active; Potency, µM (doses to about 76.9 µM), inactives show top-dose activation (cAMP increase), actives largely listed as activators; gsp mutant cells, cAMP HTRF, 30 min; active = well fitted activation curve with a large enough effect; inconclusive = small, poorly fitted or top-dose-only effect, or another doubt; inactive = no such curve, though single readings can be large or run the other way; cell line not stated here;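 note: phosphodiesterase inhibitor Ro 20-1724 added with compounds to block cAMP breakdown; potency is the fitted concentration of half-maximal effect; nearly all actives have a fitted effect of over 60% in size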
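Cells in DMEM/10% FBS with G418 were pretreated with compounds in DMSO plus […] (300 uM stock) for 30 min at 37C. cAMP was measured by HTRF (cAMP-d2 plus anti-cAMP antibody-K) after 30 min at room temperature.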
RXFP1 ag: agonists of human relaxin receptor RXFP1. Q9HBX9. AID 2676. Potency, µM (top dose mostly 57.5 µM), inactives show at the top dose activation, hits mostly activators. HEK293T-RXFP1 cAMP TR-FRET, 30 min; response scale: percent of porcine relaxin response, buffer zero. 0.3% of 370,000 active; active = well fitted activation curve with a large enough effect; inconclusive = small, poorly fitted or top-dose-only effect; note: potency is the fitted concentration of half-maximal effect; % is set by controls: 0 for no effect and ±100 for the full control effect; nearly all actives have a fitted effect of over 60% in size
Target sequence (Q9HBX9 whole entry, looked up): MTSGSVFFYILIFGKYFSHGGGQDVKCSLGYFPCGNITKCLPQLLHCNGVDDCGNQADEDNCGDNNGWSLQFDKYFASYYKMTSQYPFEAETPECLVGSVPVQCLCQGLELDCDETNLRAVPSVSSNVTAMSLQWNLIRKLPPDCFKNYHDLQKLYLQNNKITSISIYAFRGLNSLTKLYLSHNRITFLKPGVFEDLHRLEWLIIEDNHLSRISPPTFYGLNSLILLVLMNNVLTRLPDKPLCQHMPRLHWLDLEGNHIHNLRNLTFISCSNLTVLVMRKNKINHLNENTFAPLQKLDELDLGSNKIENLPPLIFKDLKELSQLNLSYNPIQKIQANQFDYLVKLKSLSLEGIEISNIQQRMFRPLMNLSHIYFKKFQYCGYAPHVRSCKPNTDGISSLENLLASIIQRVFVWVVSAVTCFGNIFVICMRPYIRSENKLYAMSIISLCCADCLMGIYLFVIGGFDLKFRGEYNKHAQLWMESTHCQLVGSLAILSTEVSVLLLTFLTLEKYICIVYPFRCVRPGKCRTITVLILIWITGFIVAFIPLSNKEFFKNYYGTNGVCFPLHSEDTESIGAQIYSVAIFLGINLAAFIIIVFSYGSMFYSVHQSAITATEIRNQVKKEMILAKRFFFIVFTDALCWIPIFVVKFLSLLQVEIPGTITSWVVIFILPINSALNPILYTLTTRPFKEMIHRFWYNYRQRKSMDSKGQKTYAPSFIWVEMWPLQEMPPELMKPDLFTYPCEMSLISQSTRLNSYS
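Agonist response is measured as cAMP accumulation in an RXFP1-transfected HEK293T line under PDE4 inhibition. Values are scaled between buffer-only and 29 nM porcine relaxin, and EC50s come from standard Hill equation fits.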
RXFP1 antag: antagonists of human relaxin receptor RXFP1. activity change, negative = inhibition, % at 57.5 µM. 0.59% of 350,000 active. Q9HBX9. HEK293-RXFP1, relaxin-stimulated cAMP HTRF, 30 min; active compounds read low;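 active = activity change of -60% or lower, but not beyond a set lower limit; inconclusive = change between -60% and -40%, or beyond the set limit; inactive = change above -40%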; note: % is set by controls: 0 for no effect and ±100 for the full control effect
pAkt inh: blocks phosphorylation of Akt | AID 651550 | Neuro2A IGF-stimulated pAkt S473 HTRF, 20 min; active compounds read low | 0.32% of 360,000 active | activity change, % for hits at 50 µM; in the data active = activity change below about -80%; inconclusive = mostly about -51% to -80%; note: % is set by controls: 0 for no effect and ±100 for the full control effect
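Neuro2A cells in DMEM with 0.5% FBS, overnight at 37 deg C, given compound at single 50 µM final, then IGF (6 nM final) for 20 min at 37 deg C. Lysed; phospho-Akt Ser473 by HTRF after 24 h, 665/615 ratio.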
gsp antag: antagonizes gsp, the McCune-Albright syndrome mutation. gsp-mutant cells, cAMP HTRF, 30 min. 0.4% of 340,000 active. Potency, µM (highest dose often 76.9 µM), without a hit: top-dose activity change, negative = inhibition, usual class: inhibitors; calls by dose curve; cell line not stated here;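 note: intracellular cAMP measured with PDE inhibitor Ro 20-1724 present during compound exposure; potency is the fitted concentration of half-maximal effect; % is set by controls: 0 for no effect and ±100 for the full control effect; nearly all actives have a fitted effect of over 65% in size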
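Cells, 2000/well, grown 16–24 h in DMEM 10% FBS with 0.5 mg/ml G418, then compounds plus […] (300 uM addition stock), 30 min at 37C. cAMP read by HTRF (cAMP-d2 and anti-cAMP antibody-K in lysis buffer) after 30 min RT.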
Starred values were filed as active, the others as inactive; i = inactive; ? = inconclusive; / = no result given; ! = not active in a repeat; [ ] = remark or other dose.

SMILES | gsp ag | RXFP1 ag | RXFP1 antag | pAkt inh | gsp antag
Cc1cc2oc(C(=O)NCc3ccc(S(N)(=O)=O)cc3)c(C)c2cc1C | ? | ? | 0.8 | i | 6.1%
Cc1ccc(CNC(=O)CCCn2nc(C)n3ccnc3c2=O)cc1 | ? | 15.8µM* | 21.1 | i | 4.2%
COc1ccc(Oc2ccc(/C=C/C(=O)c3ccc(O)cc3)cc2[N+](=O)[O-])cc1 | 5.0% | -1.9% | -64.1* | i | -22.1%
NNc1nc2c(Cl)ccc(Cl)c2s1 | 33.4%[15.4 µM] | -2.8% | -22.8 | i | 28.2µM*
Cc1cc2cc(C)c(NCCNC(=O)c3ccccc3)nc2cc1C | -55.5% | 0.8% | -4.9 | i | -2.5%
COc1ccc(-n2nc(CCC(=O)N(C)O)cc2-c2ccc(Cl)cc2)cc1 | / | / | -22.0 | / | /
O=C(Nc1ccc(NS(=O)(=O)c2ccccc2)cc1)c1ccc(Cl)cc1 | -1.9%[15.4 µM] | -1.4% | -30.7 | i | 2.4%
COc1cc(/C=N/NC(=O)c2ccncc2)ccc1OC(=O)c1ccc([N+](=O)[O-])cc1 | 15.3% | 0.1% | -4.9 | -106.7%* | 0.2%
COc1ccc(-n2c(SCC(=O)NC3CCCCC3)nc3c([nH]c4ccccc43)c2=O)cc1 | / | 14.7% | / | / | /
COc1ccc(Cl)cc1NC(=O)Cn1c(=O)n2nc(-c3ccccc3)nc2c2ccccc21 | / | 0.9% | 14.5 | / | /
Cc1ccc(C)c(N2CCN(C(=O)CCS(=O)(=O)c3ccc4c(c3)NC(=O)CO4)CC2)c1 | 7.7% | 4.0% | -17.5 | i | 50.1µM*
Cc1cccc(NC(=O)CSc2nnc(-c3cccs3)o2)c1 | / | -0.7% | -5.9 | / | /
COC(=O)c1sc2nc(C)nc(SCC(=O)N3CCC(C(=O)O)CC3)c2c1C | 15.8µM* | ? | 5.1 | i | -0.1%
Cc1cc(C)cc(NC(=O)C2CCCN(S(=O)(=O)c3cccc4nsnc34)C2)c1 (stereo unspecified) | / | 4.8% | / | / | /
CS(=O)(=O)N(CCc1ccccc1)CC(=O)NCc1cccnc1 | 0.9% | 1.0% | 2.1 | -108.1%* | 0.3%
COC(=O)c1cc(Cl)ccc1NS(=O)(=O)C(F)(F)F | / | / | 11.9 | / | /
COc1ccccc1N1CCN(C(=O)C2CCCN(S(=O)(=O)c3ccc4c(c3)CCCN4C(C)=O)C2)CC1 (stereo unspecified) | -25.6%[15.4 µM] | -1.8% | -17.2 | i | ?
Cc1cc(N)n(-c2ncnc3scc(-c4ccc(Cl)cc4)c23)n1 | -0.7% | -0.7% | -14.9 | -81.5%* | -2.5%
Cn1nnnc1SCCCNCc1ccccc1OCc1ccc(Cl)cc1 | / | 2.4% | -1.2 | / | /
Cc1ccccc1OCc1nnc(SCC(=O)Nc2ccc3nc(SCC(=O)NC(C)(C)C)sc3c2)n1C | ? | 0.9% | -7.0 | i | 31.6µM*
COC(=O)c1ccc(CNC(=O)CSc2nnc(COc3ccccc3)n2C)o1 | 22.2% | 1.7% | -1.0 | -109.9%* | -4.3%
CCCCSc1nnc(CCCCCNC(=O)OC(C)(C)C)o1 | 4.3% | 1.2% | 10.2 | i | 35.5µM*
Cc1ccc(CN(Cc2ccco2)C(=O)COc2ccc(Cl)cc2)o1 | / | -0.7% | -68.9* | / | /
Cn1ncc(Br)c1C(=O)Nc1c(F)c(F)cc(F)c1F | 3.6% | 1.6% | -5.3 | i | -3.0%
CC(C)c1ccc2oc(=O)cc(CN3CCN(c4ccc(F)cc4)CC3)c2c1 | 3.7% | 0.1% | -19.1 | i | 35.5µM*
SMILES | gsp ag | RXFP1 ag | RXFP1 antag | pAkt inh | gsp antag
Cc1ccc(C)c(N(C(=O)c2snc(C(N)=O)c2N)C(C(=O)NCC2CCCO2)c2cccs2)c1 (stereo unspecified) | 20.2%[15.4 µM] | 2.6% | ? | i | /
CCCCC/C=C/C/C=C/CCCCCCCC(=O)NC(C)c1ccccc1 (stereo unspecified) | / | / | -27.4 | / | /
CCCCOc1ccc(N(CC(=O)NCCOC)C(=O)CCC(=O)Nc2ccccn2)cc1 | -9.7% | 2.6% | -3.2 | i | 31.6µM*
CCN(c1ccc(OC)cc1)S(=O)(=O)c1nnc(NC(=O)c2ccccc2Cl)s1 | 5.3% | 0.3% | -60.5*! | i | ?
O=c1c2ccccc2sn1-c1ccccc1 | 0.1% | 0.1% | -26.8 | -106.7%* | -14.9%
CCN(Cc1ccc2c(c1)OCO2)C(=O)CSc1nc(C)nc2sc(C)c(C)c12 | 0.7% | 1.9% | 6.4 | i | 39.8µM*
Cc1nonc1NC(=O)CSc1nc2cc(Cl)ccc2c2c1CCCC2 | -2.7% | ? | 16.9 | -94.4%* | -18.5%
CC(=O)N1CCN(c2ccnc3cc(Cl)ccc23)CC1 | -7.8%[15.4 µM] | 0.0% | 3.1 | i | -10.7%
CC(C)[C@@H]1CC[C@@H](C)C[C@H]1OC(=O)C[n+]1cc(-c2ccc(Cl)cc2)n2c1CCCCC2 | 10.8%[15.4 µM] | -0.5% | -73.9* | i | -6.6%
CO/N=C(\C(=O)O)c1csc(NC(=O)CCl)n1 | / | / | 3.8 | / | /
COc1cc(/C=C2/C(=N)N3OC(C)=CC3=NC2=O)ccc1OC(=O)c1ccco1 | 6.1%[15.4 µM] | 2.4% | -74.7* | i | -4.3%
CCOC(=O)NC(=O)/C(C#N)=N/Nc1ccc(F)cc1 | 19.6% | 0.3% | 5.3 | i | 25.1µM*
COc1cccc(NC(=O)Cn2c3ccc(OC)cc3c3nc4n(c(=O)c32)CCS4)c1 | ? | 10µM* | 4.3 | i | 0.2%
COc1cc(NC(=O)CCCN2C(=O)CCn3nc(-c4cn(C)c5ccccc45)cc32)cc(OC)c1 | / | -0.1% | -13.2 | / | /
O=C(/C=C/c1ccco1)Nc1sc2c(c1C(=O)O)CCC2 | 3.5% | 0.4% | 10.0 | i | 39.8µM*
Cc1cccc(NC(=O)c2sc3cccc(Cl)c3c2Cl)c1 | / | 4.9% | 1.0 | / | /
CCOC(=O)c1sc2nc(C)nc(SCC(=O)N(C)C3CCS(=O)(=O)C3)c2c1C (stereo unspecified) | 15.8µM* | 11.8% | -0.2 | i | 8.3%
O=C(Nc1ccccc1)c1cnc(N2CCCCC2)c2ccccc12 | / | 6.0% | -68.3* | / | /
O=C(CCN1C(=O)c2ccccc2S1(=O)=O)N1CCN(c2ccccc2F)CC1 | -0.2%[15.4 µM] | -1.0% | -112.3* | i | -3.3%
CCCCCOc1ccc(C(=O)N(Cc2ccccc2)C2CCS(=O)(=O)C2)cc1 (stereo unspecified) | / | 0.2% | ? | / | /
c1ccc(CCNc2nc(-c3ccccc3)cs2)cc1 | / | / | -36.5 | / | /
CCOC(=O)N1CCC(Nc2ccc(Cl)cc2N)CC1 | / | / | -22.3 | / | /
CCN(CC)C(=O)CSc1nnc2c3ccccc3n(C)c2n1 | 7.08µM* | ? | 10.8 | i | -9.4%
